{
  "source": "ChEMBL document CHEMBL1961873",
  "about": "“Compounds: GSK PKIS; Assays: Nanosyn kinase panel” (2012)",
  "key": {"[1]": {"target": "Sphingosine kinase 1 (Homo sapiens) (UniProt Q9NYA1)", "sequence (Q9NYA1 whole entry)": "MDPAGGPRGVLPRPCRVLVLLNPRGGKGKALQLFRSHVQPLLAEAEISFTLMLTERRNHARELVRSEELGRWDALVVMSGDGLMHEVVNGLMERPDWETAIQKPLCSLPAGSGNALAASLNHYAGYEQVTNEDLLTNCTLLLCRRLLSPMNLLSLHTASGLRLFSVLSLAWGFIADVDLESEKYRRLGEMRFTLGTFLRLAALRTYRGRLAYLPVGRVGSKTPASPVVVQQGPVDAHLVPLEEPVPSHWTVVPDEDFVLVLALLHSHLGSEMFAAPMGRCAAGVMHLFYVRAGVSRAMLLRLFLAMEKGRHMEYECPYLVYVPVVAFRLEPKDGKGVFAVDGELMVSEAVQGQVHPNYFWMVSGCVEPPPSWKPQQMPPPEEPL", "conditions": "at 1 µM"}, "[2]": {"target": "T1, Sphingosine kinase 2 (Homo sapiens) (UniProt Q9NRA0)", "T1 sequence (whole entry)": "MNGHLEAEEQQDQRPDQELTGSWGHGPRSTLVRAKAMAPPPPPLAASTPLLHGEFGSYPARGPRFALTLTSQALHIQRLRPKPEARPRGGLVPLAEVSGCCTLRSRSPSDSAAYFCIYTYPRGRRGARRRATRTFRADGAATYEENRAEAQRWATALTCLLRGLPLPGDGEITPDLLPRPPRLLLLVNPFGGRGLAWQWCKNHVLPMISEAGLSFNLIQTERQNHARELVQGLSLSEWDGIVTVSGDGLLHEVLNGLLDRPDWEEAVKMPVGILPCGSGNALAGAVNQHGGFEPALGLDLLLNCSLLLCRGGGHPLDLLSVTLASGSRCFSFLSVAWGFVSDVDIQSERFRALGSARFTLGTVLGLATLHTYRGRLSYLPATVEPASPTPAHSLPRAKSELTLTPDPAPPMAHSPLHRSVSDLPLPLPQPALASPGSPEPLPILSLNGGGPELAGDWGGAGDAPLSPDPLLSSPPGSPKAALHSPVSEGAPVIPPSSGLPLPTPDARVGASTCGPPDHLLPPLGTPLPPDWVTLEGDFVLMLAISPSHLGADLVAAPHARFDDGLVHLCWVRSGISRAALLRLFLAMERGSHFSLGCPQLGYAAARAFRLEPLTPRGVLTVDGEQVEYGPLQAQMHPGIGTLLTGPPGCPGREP", "conditions": "at 0.1 µM"}, "[3]": {"target": "T1, Sphingosine kinase 2 (Homo sapiens)", "conditions": "at 1 µM"}, "[4]": {"target": "Casein kinase II subunit alpha (Homo sapiens) (UniProt P68400)", "sequence (P68400 whole entry, looked up)": "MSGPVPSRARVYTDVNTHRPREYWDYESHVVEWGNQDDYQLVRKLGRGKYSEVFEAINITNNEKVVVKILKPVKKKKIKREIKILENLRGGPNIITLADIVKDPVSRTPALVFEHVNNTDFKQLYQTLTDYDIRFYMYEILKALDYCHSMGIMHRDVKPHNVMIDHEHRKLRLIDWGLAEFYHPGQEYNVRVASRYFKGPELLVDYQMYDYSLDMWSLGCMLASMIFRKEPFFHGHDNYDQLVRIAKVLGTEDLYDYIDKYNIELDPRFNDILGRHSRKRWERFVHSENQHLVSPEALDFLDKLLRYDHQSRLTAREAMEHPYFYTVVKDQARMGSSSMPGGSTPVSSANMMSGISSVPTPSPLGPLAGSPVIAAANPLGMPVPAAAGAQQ", "conditions": "at 0.1 µM"}, "[5]": {"target": "Casein kinase II subunit alpha (Homo sapiens) (UniProt P68400)", "conditions": "at 1 µM"}, "[6]": {"target": "T2, Inhibitor of nuclear factor kappa-B kinase subunit alpha (Homo sapiens) (UniProt O15111)", "T2 sequence (whole entry)": "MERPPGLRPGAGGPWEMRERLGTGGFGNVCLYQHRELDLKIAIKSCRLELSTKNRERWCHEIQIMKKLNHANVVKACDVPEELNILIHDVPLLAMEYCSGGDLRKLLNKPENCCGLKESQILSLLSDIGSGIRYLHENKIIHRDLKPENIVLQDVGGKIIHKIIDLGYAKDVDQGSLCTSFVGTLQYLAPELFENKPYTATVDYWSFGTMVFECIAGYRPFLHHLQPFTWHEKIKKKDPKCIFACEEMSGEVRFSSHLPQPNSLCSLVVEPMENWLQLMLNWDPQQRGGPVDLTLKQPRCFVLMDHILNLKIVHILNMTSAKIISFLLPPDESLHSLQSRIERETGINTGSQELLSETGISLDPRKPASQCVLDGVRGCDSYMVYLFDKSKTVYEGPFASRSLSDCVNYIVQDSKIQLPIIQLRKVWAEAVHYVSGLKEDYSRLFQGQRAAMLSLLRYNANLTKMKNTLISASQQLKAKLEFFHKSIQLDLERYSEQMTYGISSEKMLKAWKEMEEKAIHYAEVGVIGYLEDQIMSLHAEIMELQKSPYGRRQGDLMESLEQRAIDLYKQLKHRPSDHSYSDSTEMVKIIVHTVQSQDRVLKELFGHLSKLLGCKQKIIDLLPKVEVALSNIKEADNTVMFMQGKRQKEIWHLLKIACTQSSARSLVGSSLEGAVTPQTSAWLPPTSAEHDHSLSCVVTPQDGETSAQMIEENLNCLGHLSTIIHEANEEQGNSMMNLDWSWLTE", "conditions": "at 0.1 µM"}, "[7]": {"target": "T2, Inhibitor of nuclear factor kappa-B kinase subunit alpha (Homo sapiens)", "conditions": "at 1 µM"}, "[8]": {"target": "T3, Inhibitor of nuclear factor kappa-B kinase subunit beta (Homo sapiens) (UniProt O14920)", "T3 sequence (whole entry)": "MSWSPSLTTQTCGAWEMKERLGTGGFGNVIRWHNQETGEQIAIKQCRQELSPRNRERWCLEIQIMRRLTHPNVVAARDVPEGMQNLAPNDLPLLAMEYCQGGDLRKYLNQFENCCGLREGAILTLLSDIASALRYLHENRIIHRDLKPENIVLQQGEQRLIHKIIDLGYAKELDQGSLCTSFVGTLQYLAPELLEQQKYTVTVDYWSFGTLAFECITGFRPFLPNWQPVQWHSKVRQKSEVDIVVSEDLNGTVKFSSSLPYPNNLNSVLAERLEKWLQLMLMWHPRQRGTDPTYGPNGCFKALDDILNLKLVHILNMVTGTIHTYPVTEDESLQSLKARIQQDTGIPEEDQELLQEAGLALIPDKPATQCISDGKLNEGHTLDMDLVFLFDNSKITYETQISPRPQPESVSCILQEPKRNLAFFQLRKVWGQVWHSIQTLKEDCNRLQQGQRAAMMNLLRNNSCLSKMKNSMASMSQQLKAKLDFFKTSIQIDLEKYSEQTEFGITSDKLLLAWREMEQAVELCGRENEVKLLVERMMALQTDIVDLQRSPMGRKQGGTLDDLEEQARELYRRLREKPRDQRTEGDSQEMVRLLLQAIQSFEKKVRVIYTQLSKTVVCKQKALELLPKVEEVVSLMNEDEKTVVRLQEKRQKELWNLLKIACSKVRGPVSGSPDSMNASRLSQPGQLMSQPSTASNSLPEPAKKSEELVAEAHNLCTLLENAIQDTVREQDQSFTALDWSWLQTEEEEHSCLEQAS", "conditions": "at 0.1 µM"}, "[9]": {"target": "T3, Inhibitor of nuclear factor kappa-B kinase subunit beta (Homo sapiens)", "conditions": "at 1 µM"}, "[10]": {"target": "T4, Inhibitor of nuclear factor kappa-B kinase subunit epsilon (Homo sapiens) (UniProt Q14164)", "T4 sequence (whole entry)": "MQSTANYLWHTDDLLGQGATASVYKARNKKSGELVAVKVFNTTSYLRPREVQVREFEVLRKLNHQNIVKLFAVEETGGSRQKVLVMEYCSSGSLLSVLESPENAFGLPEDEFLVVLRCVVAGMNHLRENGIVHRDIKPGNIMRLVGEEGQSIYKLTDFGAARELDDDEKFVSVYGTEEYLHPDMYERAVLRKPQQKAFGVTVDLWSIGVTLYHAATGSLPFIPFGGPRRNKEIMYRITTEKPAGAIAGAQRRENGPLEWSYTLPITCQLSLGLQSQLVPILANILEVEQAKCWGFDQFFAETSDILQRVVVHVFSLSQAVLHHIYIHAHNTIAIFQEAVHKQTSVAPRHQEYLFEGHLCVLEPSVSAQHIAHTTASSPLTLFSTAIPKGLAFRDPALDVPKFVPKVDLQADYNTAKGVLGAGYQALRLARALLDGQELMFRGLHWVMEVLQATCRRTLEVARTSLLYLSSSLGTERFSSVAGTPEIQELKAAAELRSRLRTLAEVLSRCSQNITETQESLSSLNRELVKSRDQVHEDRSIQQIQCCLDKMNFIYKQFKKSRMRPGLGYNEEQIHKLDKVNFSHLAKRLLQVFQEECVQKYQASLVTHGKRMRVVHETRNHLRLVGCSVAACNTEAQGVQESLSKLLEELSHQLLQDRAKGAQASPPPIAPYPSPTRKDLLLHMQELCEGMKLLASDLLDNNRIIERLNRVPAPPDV", "conditions": "at 0.1 µM"}},
  "data": [
    {"smiles": "CS(=O)(=O)Nc1ccc(-c2cc(-c3ccccc3)cc(C(N)=O)c2N)cc1", "values": [
      {"measurement": "inhibition", "setting": "[1]", "value": 2.51, "unit": "%"},
      {"measurement": "inhibition", "setting": "[2]", "value": -0.04, "unit": "%"},
      {"measurement": "inhibition", "setting": "[3]", "value": -0.67, "unit": "%"},
      {"measurement": "inhibition", "setting": "[4]", "value": 0.89, "unit": "%"},
      {"measurement": "inhibition", "setting": "[5]", "value": 2.26, "unit": "%"},
      {"measurement": "inhibition", "setting": "[6]", "value": 1.46, "unit": "%"},
      {"measurement": "inhibition", "setting": "[7]", "value": 4.19, "unit": "%"},
      {"measurement": "inhibition", "setting": "[8]", "value": 6.82, "unit": "%"},
      {"measurement": "inhibition", "setting": "[9]", "value": 27.4, "unit": "%"},
      {"measurement": "inhibition", "setting": "[10]", "value": 0.29, "unit": "%"}
    ]}
  ]
}
